In the library only some 3.7% were active in any assay of this set; here they are far more common.
TCR act: T cell receptor activation; primary human leukocytes, anti-CD3, IL-2 HTRF, 48 h; 330,000 tested, under 10 active; AID 504894; Potency, µM (doses to about 9.22 µM), for inactives: top-dose activation of IL-2 secretion, most hits filed as activators; also: % of control where 0% means no effect
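Activity was scored as IL-2 release from primary human leukocytes given only a TCR signal (a-CD3 beads) plus compound for 48 hr. Detection used a two-antibody HTRF format read at 665nm.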
VDR inhibitor: vitamin D3 receptor (human) inhibition | AID 504847 | P11473 | VDR-SRC2-3 peptide fluorescence polarization, 2 h | Potency, µM, for the others: max response, negative = inhibition, actives largely listed as inhibitors | actives 0.93% (n = 400,000); also: potency is read from the fitted curve at half-maximal effect; % is scaled to controls: 0 for no effect and ±100 for the full control effect
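Fluorescence polarization assay of small-molecule disruption of VDR binding to coregulator peptide SRC2-3. Compounds and controls pin-transferred, then read after 2 h incubation at ambient room temperature.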
WRN helicase inh: WRN helicase (human) inhibition; Q14191; WRN helicase unwinding, fluorescent forked duplex, kinetic; Potency, µM (highest dose often 114 µM), without a hit: at the highest dose activity change, negative = inhibition, most hits filed as inhibitors; actives 0.46% (n = 360,000); also: potency is read from the fitted curve at half-maximal effect; % is scaled to controls: 0 for no effect and ±100 for the full control effect; nearly all actives have a fitted effect of over 55% in size
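Enzyme (20 nM final) and test compound sit together 15 min at room temperature before substrate addition. Substrate is a single-forked duplex oligonucleotide (100 nM) labelled with fluorophore and quencher, with 2 mM ATP; helicase unwinding raises red fluorescence, read kinetically.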
FEN1 inhibitor: blocks human flap endonuclease 1; Potency, µM (highest dose often 114 µM), inactives show at the top dose activity change, negative = inhibition, most hits filed as inhibitors; Recombinant FEN1 flap cleavage, fluorescence, 15 min; actives 0.35% (n = 390,000); also: potency is read from the fitted curve at half-maximal effect; % is scaled to controls: 0 for no effect and ±100 for the full control effect; nearly all actives have a fitted effect of over 65% in size
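FEN1 at 10 nM preincubated with compounds 15 min at room temperature, then flap DNA substrate added at 50 nM final. Signal read at 0 and 15 min; concentration-response fitted with four-parameter Hill equation.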
PI5P4K alpha inh: blocks human PI5P4K alpha kinase activity | PI5P4Kalpha enzyme, ADP-Glo luminescence, 60 min; active compounds read low | actives 1.2% (n = 330,000) | P48426 | max response, %; active = max response of -50% or lower; inconclusive = between -30% and -50%; inactive = -30% or higher; also: value at the top dose of about 77 µM; % is scaled to controls: 0 for no effect and ±100 for the full control effect
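Enzyme plus substrate dispensed, test compounds pinned in, then ATP (5 microM final) added. After 60 min at RT, ADP-Glo reagent 1 for 45 min and reagent 2 for 30 min preceded luminescence imaging.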
PLK1 PBD block: blocks phosphopeptide binding to human PLK1 polo-box domain | Plk1 PBD binding of FITC phosphopeptide, fluorescence polarization | P53350 | Potency, µM, inactives show max response, negative = inhibition, hits mostly inhibitors | actives 2.8% (n = 360,000); also: potency is read from the fitted curve at half-maximal effect; series mostly up to about 57 µM; % is scaled to controls: 0 for no effect and ±100 for the full control effect; nearly all actives have a fitted effect of over 65% in size
Target sequence (P53350 whole entry, looked up, the tested form may be a part): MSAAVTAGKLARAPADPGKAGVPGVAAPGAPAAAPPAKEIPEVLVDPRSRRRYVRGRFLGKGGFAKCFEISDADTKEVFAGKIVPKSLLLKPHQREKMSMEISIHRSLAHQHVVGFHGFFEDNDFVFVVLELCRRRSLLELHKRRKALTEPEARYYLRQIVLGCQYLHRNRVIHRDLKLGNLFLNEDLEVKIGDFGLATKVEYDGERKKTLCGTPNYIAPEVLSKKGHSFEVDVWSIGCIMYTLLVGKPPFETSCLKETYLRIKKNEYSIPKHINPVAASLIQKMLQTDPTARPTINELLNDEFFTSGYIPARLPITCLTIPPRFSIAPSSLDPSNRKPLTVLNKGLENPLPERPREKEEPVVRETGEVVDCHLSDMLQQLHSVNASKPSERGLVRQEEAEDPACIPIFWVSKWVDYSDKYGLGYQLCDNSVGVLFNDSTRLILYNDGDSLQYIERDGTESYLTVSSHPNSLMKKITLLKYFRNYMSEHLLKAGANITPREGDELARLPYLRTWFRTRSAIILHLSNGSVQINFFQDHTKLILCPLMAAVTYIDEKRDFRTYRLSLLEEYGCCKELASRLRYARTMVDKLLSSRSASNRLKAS
* marks the source's active call; other numbers are inactive results; ? = inconclusive; · = no result shown; [ ] = remark or other dose. Unless noted, calls follow the shape of the dose curve; as a rule, active = well fitted curve in the direction sought with a large enough effect; inconclusive = small, poorly fitted or top-dose-only effect, or another doubt; inactive = no such curve, though single readings can be large; an effect the other way counts as inactive or inconclusive.

SMILES	TCR act	VDR inhibitor	WRN helicase inh	FEN1 inhibitor	PI5P4K alpha inh	PLK1 PBD block
O=C1NN(c2cccc(Br)c2)C(=O)/C1=C\c1ccccc1	-2%	?	?	-19%	-21	1.5µM*
O=C(O)CN1C(=O)/C(=C\c2cc(Br)ccc2OCc2ccccc2F)SC1=S	0%	?	2%[11.6 µM]	?	-9	19µM*
c1cncc(CNc2ncncc2-c2ccoc2)c1	·	50µM*	·	·	·	·
CC(=O)NC1=C(C#N)CCC1	·	·	·	4%	·	·
O=C(N/N=C/c1ccc(O)cc1O)C(=O)N/N=C/c1ccc(O)cc1O	12%	?	-8%[11.6 µM]	-19%	-25	12µM*
CC(C)[C@H]1CN=C2N(CCNC(=O)CCC3CCCCC3)[C@H](Cc3ccc(O)cc3)CN21	-5%	-3%	1%	4%	?	27µM*
NC(=O)c1ccc(SCC(=O)OCC(=O)NC2CCCCCCC2)c([N+](=O)[O-])c1	6%	-18%	1%	-13%	?	24µM*
COc1ccc(C2NN=C(c3ccc(C)cc3)S2)cc1OC (centres undefined)	-5%	-8%	-2%	-5%	-5	24µM*
CC(=O)c1ccc2noc(-c3ccccc3)c2c1	0%	?	2%	2%	-3	-17%
O=C(c1cccnc1Cl)N1CCOCC1	1%	?	3%	11%	?	19µM*
CCc1ccc(-n2c(CSc3nnnn3-c3ccccc3)nc3ccccc3c2=O)cc1	0%	-21%	14%	2%	?	6µM*
O=C(CC(Sc1ccc(Br)cc1)C(=O)O)c1ccc(F)cc1 (centres undefined)	4%	13µM*	-20%	-9%	4	?
Fc1ccccc1C(NCCc1ccc(Cl)cc1)c1nnc(-c2ccccc2)o1 (centres undefined)	·	-9%	·	-4%	·	·
Cn1c(C(=O)NCc2ccc(F)cc2)cc2cc(S(=O)(=O)N3CCCCC3)ccc21	·	9%	·	-3%	·	·
CCOc1ncccc1C(=O)Nc1cc(S(=O)(=O)N(CC)CC)ccc1N1CCOCC1	-3%	79µM*	8%	1%	0	17µM*
Cc1ccc(Cl)cc1NC(=O)Nc1nnc(N(C)Cc2ccccc2)s1	·	6%	·	?	·	·
O=c1cc(O)c2c([nH]1)CCC2	·	·	·	10%	·	·
CCN1C(=NCc2cccc(Cl)c2)N[C@@H](c2cccc(C(F)(F)F)c2)C(C(=O)OC)=C1C	·	·	·	2%	·	·
NC(=O)c1cc[n+](CC(=O)c2ccc(NC(=O)c3ccccc3)cc2)cc1	-2%	?	10%	-4%	-17	24µM*
COc1ccc(C=NNc2ccc(S(=O)(=O)Nc3ccccc3C(=O)O)cc2[N+](=O)[O-])c(OC)c1	5%	89µM*	?	22µM*	-70*	30µM*
Cc1ccc(C(=O)NCC2CCCO2)cc1N1CCCC1=O (centres undefined)	-25%	7%	6%	5%	-22	27µM*
CCOc1ccc(NC(=O)N(Cc2cn(CC)c3ccccc23)C2CCCCCC2)cc1	·	-9%	·	-19%	·	·
O=c1cc(-c2ccc(F)cc2)nc(SCc2nc(-c3cccc(C(F)(F)F)c3)no2)[nH]1	·	3%	·	10%	·	·
CC/C=C1/N=C2C(=O)N(C)C(=O)N=C2N(C)N1	·	-13%	·	-11%	·	·
COc1cc(/C=C/c2ccc3c(Br)cc(Br)c(O)c3n2)ccc1O	-3%	?	-11%	-6%	-23	24µM*
SMILES	TCR act	VDR inhibitor	WRN helicase inh	FEN1 inhibitor	PI5P4K alpha inh	PLK1 PBD block
CCCCCCCCCCCCCCCCCCOC[C@@H](O)COP(=O)([O-])OCC[N+](C)(C)C	·	-2%	·	·	·	·
C=C(C)C(O)/C=C/c1ccc(C(F)(F)F)cc1 (centres undefined)	·	11%	·	·	·	·
O=C(N/N=C/c1c[nH]c2ccccc12)c1ccccc1Cl	3%	4%	-17%	-5%	-2	5%
COc1ccc(C(=O)/C=C/c2ccc(OC)c(O)c2)c(F)c1	1%[46.1 µM]	89µM*	-15%	-17%	-8	-11%
COc1ccc(C(c2c(C)[nH][nH]c2=O)c2c(C)[nH][nH]c2=O)cc1Br	-4%	?	-15%	-12%	0	24µM*
Cc1cc2c(cc1S(=O)(=O)N(CCO)Cc1ccccc1)OCC(=O)N2	·	6%	·	-6%	·	·
NC(=O)n1c(O)c(C(=O)c2cccs2)c2cc(Cl)ccc21	·	45µM*	·	·	·	·
COc1cc(Cl)c(C)cc1N1C(=O)CN(Cc2ccccc2)C1=S	8%	-25%	-3%	-8%	-7	24µM*
CC(=O)N1CCCc2cc(S(=O)(=O)NCc3ccccc3Cl)ccc21	·	1%	·	3%	·	·
N#Cc1c(-c2cccc(Br)c2)cc(-c2ccco2)[nH]c1=O	-4%	4%	?	4%	-62*	13µM*
N#CC1=C2SCN(C3CCCCC3)CN2C(=O)CC1c1ccc(F)cc1 (centres undefined)	·	18µM*	·	-3%	·	·
CC(NC(=O)Cc1ccccc1F)c1ccc(F)cc1 (centres undefined)	0%	1%	7%[57.1 µM]	-10%	-2	24µM*
O=c1cc(-c2ccccc2)ss1	-4%	?	-15%	-11%	-16	12µM*
COc1ccc(CNC(=O)c2ccc3c(c2)N(Cc2ccccc2F)C(=O)c2ccccc2S3=O)cc1 (centres undefined)	·	-10%	·	-11%	·	·
COCCCn1c(SCC(=O)NC2CCCC2)nnc1-c1ccncc1	-71%	?	1%	7%	-6	1%
CCOc1ccccc1NC(=O)CCS(=O)(=O)c1ccc(Br)cc1	3%	-12%	50µM*	-11%	-14	30µM*
